Compounds without any hit were thinned out: in the full panel of roughly 83,000, 20% have a hit.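 Negative percent growth values reflect cell death: -40 means 40% of the cells present at the start died, and -100 means all died.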 Calls of active or inactive are those of the source. Rule for the calls: active = growth percent below 10; inactive = the rest.
How the values were obtained:
Assay in all cases: NCI-60 one-dose screen, 48 h (100 = growth as untreated, 0 = no growth, -100 = all killed)
DU-145 prostate = conditions: 10 µM unless noted
K-562 leukemia = conditions: 10 µM unless noted
MALME-3M melanoma = conditions: 10 µM unless noted
MDA-MB-231 breast = conditions: 10 µM unless noted
RXF 393 renal = conditions: 10 µM unless noted
SF-268 CNS = conditions: 10 µM unless noted
SF-295 CNS = conditions: 10 µM unless noted
SF-539 CNS = conditions: 10 µM unless noted
UACC-257 melanoma = conditions: 10 µM
M14 melanoma = conditions: 10 µM unless noted

Measured: growth

Clc1ccc2c(c1)NC1(CCSc3ccccc31)n1nccc1-2 (stereo not given)
inactive: DU-145 prostate 103% | K-562 leukemia 97.4% | MALME-3M melanoma 85.8% | MDA-MB-231 breast 98.1% | RXF 393 renal 119% | SF-268 CNS 94.8% | SF-295 CNS 97.4% | SF-539 CNS 92.4% | UACC-257 melanoma 97.4% | M14 melanoma 96.6%

c1cc(-c2ccc3c(c2)OCO3)n2nccc2n1
inactive: DU-145 prostate 106% | K-562 leukemia 102% | MALME-3M melanoma 104% | MDA-MB-231 breast 106% | RXF 393 renal 96.4% | SF-268 CNS 104% | SF-295 CNS 99.9% | SF-539 CNS 89.1% | UACC-257 melanoma 103% | M14 melanoma 109%

CCCCCC(=O)OCc1ccccc1
inactive: DU-145 prostate 103% | K-562 leukemia 84.9% | MALME-3M melanoma 85.9% | MDA-MB-231 breast 109% | RXF 393 renal 105% | SF-268 CNS 97.2% | SF-295 CNS 99.8% | SF-539 CNS 98.8% | UACC-257 melanoma 96.8% | M14 melanoma 94.9%

COc1ccc(OC)c(-c2ccc(-c3ccccc3N)c3[nH]c4ccccc4c23)c1
inactive: DU-145 prostate 89.6% | K-562 leukemia 76.2% | MALME-3M melanoma 85% | MDA-MB-231 breast 74.1% | RXF 393 renal 98.2% | SF-268 CNS 79.1% | SF-295 CNS 99.4% | SF-539 CNS 93.2% | UACC-257 melanoma 85% | M14 melanoma 84.6%

O=C(CNc1c(Cl)cccc1Cl)Nc1ccc(-c2nc3ccccc3s2)cc1
inactive: DU-145 prostate 85.7% | K-562 leukemia 10.5% | MDA-MB-231 breast 56.9% | RXF 393 renal 86.6% | SF-268 CNS 46.2% | SF-295 CNS 97.4% | SF-539 CNS 79.9% | UACC-257 melanoma 96.5% | M14 melanoma 55.7%
active: MALME-3M melanoma -50%

Cc1nc(Nc2cccnc2)sc1C(=O)/C=C/c1ccc(F)cc1
active: DU-145 prostate 9.5%
inactive: K-562 leukemia 11.4% | MALME-3M melanoma 88.1% | MDA-MB-231 breast 89.2% | RXF 393 renal 18.1% | SF-268 CNS 42.1% | SF-295 CNS 42.4% | SF-539 CNS 18.2% | UACC-257 melanoma 73.5% | M14 melanoma 25.5%

CCCOC(=O)C1(O)CCCC1
inactive: DU-145 prostate 123% | K-562 leukemia 110% | MALME-3M melanoma 96.3% | MDA-MB-231 breast 112% | RXF 393 renal 103% | SF-268 CNS 121% | SF-295 CNS 105% | SF-539 CNS 88.1% | UACC-257 melanoma 103% | M14 melanoma 107%

COC1=CC(c2ccc[nH]2)=N/C1=C\c1[nH]c(C)c(C(=O)CCCCC(=O)Oc2ccc3c(c2)CCC2C3CC[C@]3(C)[C@@H](O)CC[C@@H]23)c1C (stereo not given in full)
inactive: DU-145 prostate 30.6% | K-562 leukemia 13.6% | MALME-3M melanoma 80.1% | MDA-MB-231 breast 10.9% | RXF 393 renal 62.4% | SF-268 CNS 44.6% | SF-295 CNS 80.8% | SF-539 CNS 65.9% | UACC-257 melanoma 103% | M14 melanoma 60%

CC(C)C[C@H](NC(=O)[C@H](Cc1ccccc1)n1ccc(N2CCCCC2)cc1=O)B(O)O
active: K-562 leukemia 9.62% | MALME-3M melanoma -23.8% | MDA-MB-231 breast -26.2% | RXF 393 renal -54% | SF-268 CNS -8.05% | SF-295 CNS 7.12% | SF-539 CNS -11.5% | UACC-257 melanoma -16.9%
inactive: DU-145 prostate 41.3% | M14 melanoma 12.5%

Clc1ccc(/C=C/c2nc(N3CCOCC3)c3nc(Cl)c(Cl)cc3n2)cc1
inactive: DU-145 prostate 103% | K-562 leukemia 79.3% | MALME-3M melanoma 113% | MDA-MB-231 breast 110% | RXF 393 renal 117% | SF-268 CNS 97.3% | SF-295 CNS 91.9% | SF-539 CNS 98.6% | UACC-257 melanoma 106% | M14 melanoma 96.4%

COc1ccccc1CNCCCN1C(=O)c2ccc3c4c(ccc(c24)C1=O)C(=O)N(CCCNCCCCNCCCCN)C3=O
inactive: RXF 393 renal 22.6% | SF-539 CNS 11%
active: DU-145 prostate 9.88% | K-562 leukemia 7.51% | MALME-3M melanoma -83.9% | MDA-MB-231 breast 8.05% | SF-268 CNS 4.92% | SF-295 CNS 2.29% | UACC-257 melanoma -56.2% | M14 melanoma -5.69%

Cc1nn(-c2ccc(Cl)cc2)c(=O)n1CCOc1ccccc1Cl
inactive: DU-145 prostate 110% | K-562 leukemia 96.8% | MALME-3M melanoma 103% | MDA-MB-231 breast 89.6% | RXF 393 renal 115% | SF-268 CNS 106% | SF-295 CNS 72.3% | SF-539 CNS 108% | UACC-257 melanoma 105% | M14 melanoma 98.8%

COc1ccc(C(=O)/C=C/c2cccc([N+](=O)[O-])c2)c(OC)c1
active: K-562 leukemia 8.25% | RXF 393 renal -33.8% | SF-539 CNS 8.09%
inactive: DU-145 prostate 25.3% | MALME-3M melanoma 70.5% | MDA-MB-231 breast 34.7% | SF-268 CNS 25% | SF-295 CNS 35.5% | UACC-257 melanoma 66.4% | M14 melanoma 30.6%

COc1ccc(NC(=O)c2cc3ccccc3nc2Nc2cc(OC)c(OC)c(OC)c2)cc1
inactive: DU-145 prostate 66.3% | K-562 leukemia 50.6% | MALME-3M melanoma 132% | MDA-MB-231 breast 54.1% | RXF 393 renal 60.5% | SF-268 CNS 66.6% | SF-295 CNS 65.5% | SF-539 CNS 68.3% | UACC-257 melanoma 83.6% | M14 melanoma 55.1%

CCn1cc(C(=O)O)c(=O)c2cc(F)c(N3CCN(S(=O)(=O)c4c(C)cc(C)cc4C)CC3)cc21
inactive: DU-145 prostate 99.5% | K-562 leukemia 79.9% | MALME-3M melanoma 90.3% | MDA-MB-231 breast 83.7% | RXF 393 renal 88.9% | SF-268 CNS 83.7% | SF-295 CNS 48.4% | SF-539 CNS 79.9% | UACC-257 melanoma 106% | M14 melanoma 75.6%

CCNC(=O)CCCCC(=O)c1c(C)[nH]c(/C=C2\N=C(c3ccc[nH]3)C=C2OC)c1C
inactive: K-562 leukemia 51.5% | MALME-3M melanoma 51.6% | SF-268 CNS 27.2% | SF-539 CNS 54.8% | UACC-257 melanoma 54.6%
active: DU-145 prostate 2.48% | MDA-MB-231 breast 0.721% | RXF 393 renal -48% | SF-295 CNS -22.1% | M14 melanoma 5.27%

O=C(NCCCN1CCN(CCCNC(=O)C2CCCCC2)CC1)C1CCCCC1
inactive: DU-145 prostate 110% | K-562 leukemia 92.7% | MALME-3M melanoma 94% | MDA-MB-231 breast 108% | RXF 393 renal 119% | SF-268 CNS 104% | SF-295 CNS 84.5% | SF-539 CNS 96.7% | UACC-257 melanoma 97.1% | M14 melanoma 98.6%

COc1cc(CNC(=O)CCSc2nc3ccccc3c(=O)n2Cc2cc(OC)c(OC)c(OC)c2)cc(OC)c1OC
active: K-562 leukemia 8.67% | M14 melanoma 6.56%
inactive: DU-145 prostate 58.1% | MALME-3M melanoma 40.9% | MDA-MB-231 breast 46% | RXF 393 renal 43.6% | SF-268 CNS 50.4% | SF-295 CNS 36.6% | SF-539 CNS 25.4% | UACC-257 melanoma 59.1%

O=C(/C=C/c1ccccc1)n1c(-c2ccc(Cl)cc2)nc2ccccc21
active: MDA-MB-231 breast -26.5% | RXF 393 renal -65.2% | SF-268 CNS -11.9% | SF-295 CNS -52% | SF-539 CNS -48.4% | UACC-257 melanoma -64.4% | M14 melanoma -37.3%
inactive: DU-145 prostate 11.1% | K-562 leukemia 39.8% | MALME-3M melanoma 15.9%

O=C(Nc1ccc(Br)c(Cl)c1)c1cc(F)ccc1O
active: K-562 leukemia 9.59% | MALME-3M melanoma -22.8% | MDA-MB-231 breast -20% | RXF 393 renal -5.62% | SF-295 CNS -53.1% | SF-539 CNS 5.17% | UACC-257 melanoma -23.5% | M14 melanoma -14.3%
inactive: DU-145 prostate 23.5% | SF-268 CNS 19.1%

CCN(C(=O)c1cc2ncccc2[nH]1)[C@H]1CCC[C@@H](NCc2cccc(F)c2)C1
inactive: DU-145 prostate 104% | K-562 leukemia 105% | MALME-3M melanoma 92% | MDA-MB-231 breast 91.4% | RXF 393 renal 95.1% | SF-268 CNS 102% | SF-295 CNS 102% | SF-539 CNS 98.5% | UACC-257 melanoma 107% | M14 melanoma 113%

CCn1cc(C(=O)O)c(=O)c2cc(F)c(N3CCN(S(=O)(=O)c4cccc5ccccc45)CC3)cc21
active: MALME-3M melanoma -16% | SF-295 CNS 7.68%
inactive: DU-145 prostate 18.9% | K-562 leukemia 15.4% | MDA-MB-231 breast 23.9% | RXF 393 renal 29% | SF-268 CNS 16.4% | SF-539 CNS 17.4% | UACC-257 melanoma 14% | M14 melanoma 17.9%

COC1=CC(c2ccc[nH]2)=N/C1=C\c1[nH]c(C)c(C(=O)CCCCC(=O)NCc2ccccc2)c1C
inactive: DU-145 prostate 17% | K-562 leukemia 74.5% | MALME-3M melanoma 76.7% | SF-268 CNS 54.9% | SF-295 CNS 51.2% | SF-539 CNS 56.6% | UACC-257 melanoma 86.9% | M14 melanoma 36.2%
active: MDA-MB-231 breast -30.5% | RXF 393 renal -72.3%

Cc1cc2c(c(=O)o1)C(c1ccc(OC(=O)N3CCOCC3)cc1)C(C#N)=C(N)O2 (stereo not given)
inactive: DU-145 prostate 112% | K-562 leukemia 98.6% | MALME-3M melanoma 126% | MDA-MB-231 breast 116% | RXF 393 renal 114% | SF-268 CNS 114% | SF-295 CNS 100% | SF-539 CNS 96.5% | UACC-257 melanoma 98.2% | M14 melanoma 110%

CCNC(=O)C1CCCN1C(=O)C(CCCN=C(N)N)NC(=O)C(CC(C)C)NC(=O)C(CC(C)C)NC(=O)C(Cc1ccc(O)cc1)NC(=O)C(CO)NC(=O)C(Cc1c[nH]c2ccccc12)NC(=O)C(Cc1cnc[nH]1)NC(=O)C1CCC(=O)N1 (stereo not given)
inactive: DU-145 prostate 135% | K-562 leukemia 73.5% | MALME-3M melanoma 122% | MDA-MB-231 breast 112% | RXF 393 renal 28.4% | SF-268 CNS 100% | SF-295 CNS 122% | SF-539 CNS 96.1% | UACC-257 melanoma 83.8% | M14 melanoma 102%

COc1cc(/C=C\c2cc(OC)c(OC)c(OC)c2)cc(N/C=C\C(=O)c2c[nH]c3ccccc23)c1OC
inactive: DU-145 prostate 41.7% | SF-268 CNS 72% | SF-295 CNS 55.8% | UACC-257 melanoma 33.4% | M14 melanoma 52.9%
active: K-562 leukemia -9.37% | MALME-3M melanoma -58.2% | MDA-MB-231 breast -12% | RXF 393 renal -35.3% | SF-539 CNS -95.2%

— PubChem BioAssay (NCI)
